One may read the inhibition as the change of the read-out against control, counted positive when it falls.

Drawing on ChEMBL document CHEMBL1961873, “Compounds: GSK PKIS; Assays: Nanosyn kinase panel” (2012), this text covers inhibition for two compounds.

Assay [1] deals with Protein kinase C gamma type (Homo sapiens) (UniProt P05129). Conditions: at 1 µM.
Assay [2] concerns the target T1, Protein kinase C iota type (Homo sapiens) (UniProt P41743).
T1 sequence (whole entry): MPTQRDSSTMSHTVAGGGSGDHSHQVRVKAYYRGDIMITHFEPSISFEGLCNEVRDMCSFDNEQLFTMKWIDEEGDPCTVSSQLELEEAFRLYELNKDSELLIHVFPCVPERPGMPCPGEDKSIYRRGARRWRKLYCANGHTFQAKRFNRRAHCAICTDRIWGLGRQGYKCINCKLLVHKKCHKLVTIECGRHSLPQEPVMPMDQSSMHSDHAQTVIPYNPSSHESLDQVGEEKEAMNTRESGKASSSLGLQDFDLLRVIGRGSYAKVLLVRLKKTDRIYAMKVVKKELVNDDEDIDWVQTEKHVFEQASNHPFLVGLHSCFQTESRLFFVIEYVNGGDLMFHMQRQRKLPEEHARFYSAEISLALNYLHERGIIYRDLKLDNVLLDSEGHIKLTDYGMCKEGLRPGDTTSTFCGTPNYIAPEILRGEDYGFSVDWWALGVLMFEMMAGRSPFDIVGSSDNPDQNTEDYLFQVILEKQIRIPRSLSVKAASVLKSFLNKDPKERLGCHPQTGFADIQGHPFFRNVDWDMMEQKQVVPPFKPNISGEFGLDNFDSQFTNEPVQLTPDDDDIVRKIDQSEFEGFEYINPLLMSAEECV
Conditions: at 0.1 µM.

The target in assay [3] is T1, Protein kinase C iota type (Homo sapiens). Conditions: at 1 µM.
Assay [4] has as its target Protein kinase C theta type (Homo sapiens) (UniProt Q04759). To be noted: at 0.1 µM.
The target is the same in assay [5]. To be noted: at 1 µM.
Assay [6] deals with Protein kinase C beta type (Homo sapiens) (UniProt P05771). Conditions: at 0.1 µM.
For assay [7] the target is unchanged. To be noted: at 1 µM.
In assay [8] the target is T2, Serine/threonine-protein kinase D1 (Homo sapiens) (UniProt Q15139).
T2 sequence (whole entry): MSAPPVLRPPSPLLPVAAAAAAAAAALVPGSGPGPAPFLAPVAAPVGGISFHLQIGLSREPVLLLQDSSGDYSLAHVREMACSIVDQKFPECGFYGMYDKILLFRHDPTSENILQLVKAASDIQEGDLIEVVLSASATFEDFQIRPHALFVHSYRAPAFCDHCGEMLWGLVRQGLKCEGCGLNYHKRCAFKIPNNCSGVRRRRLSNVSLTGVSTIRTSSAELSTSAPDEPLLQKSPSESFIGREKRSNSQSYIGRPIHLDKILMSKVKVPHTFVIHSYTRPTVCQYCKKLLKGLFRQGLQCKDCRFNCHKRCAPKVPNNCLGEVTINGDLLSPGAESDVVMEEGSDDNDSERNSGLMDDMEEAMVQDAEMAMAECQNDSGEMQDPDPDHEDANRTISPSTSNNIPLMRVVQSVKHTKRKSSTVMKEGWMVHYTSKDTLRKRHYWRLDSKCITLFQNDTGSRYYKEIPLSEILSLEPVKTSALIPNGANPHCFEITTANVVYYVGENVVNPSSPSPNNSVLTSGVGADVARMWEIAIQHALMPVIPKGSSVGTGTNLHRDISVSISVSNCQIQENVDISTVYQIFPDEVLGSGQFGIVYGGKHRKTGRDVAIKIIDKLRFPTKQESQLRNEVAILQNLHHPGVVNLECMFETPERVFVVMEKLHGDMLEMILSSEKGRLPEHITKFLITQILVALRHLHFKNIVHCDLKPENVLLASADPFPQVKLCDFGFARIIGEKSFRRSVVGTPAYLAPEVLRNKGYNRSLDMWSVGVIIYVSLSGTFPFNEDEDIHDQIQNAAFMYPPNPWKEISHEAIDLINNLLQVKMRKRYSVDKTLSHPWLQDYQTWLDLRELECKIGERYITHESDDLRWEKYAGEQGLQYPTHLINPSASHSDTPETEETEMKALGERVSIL
Conditions: at 0.1 µM.

For assay [9], the target named is T2, Serine/threonine-protein kinase D1 (Homo sapiens). Conditions: at 1 µM.
Assay [10] has as its target T3, Serine/threonine-protein kinase D2 (Homo sapiens) (UniProt Q9BZL6).
T3 sequence (whole entry): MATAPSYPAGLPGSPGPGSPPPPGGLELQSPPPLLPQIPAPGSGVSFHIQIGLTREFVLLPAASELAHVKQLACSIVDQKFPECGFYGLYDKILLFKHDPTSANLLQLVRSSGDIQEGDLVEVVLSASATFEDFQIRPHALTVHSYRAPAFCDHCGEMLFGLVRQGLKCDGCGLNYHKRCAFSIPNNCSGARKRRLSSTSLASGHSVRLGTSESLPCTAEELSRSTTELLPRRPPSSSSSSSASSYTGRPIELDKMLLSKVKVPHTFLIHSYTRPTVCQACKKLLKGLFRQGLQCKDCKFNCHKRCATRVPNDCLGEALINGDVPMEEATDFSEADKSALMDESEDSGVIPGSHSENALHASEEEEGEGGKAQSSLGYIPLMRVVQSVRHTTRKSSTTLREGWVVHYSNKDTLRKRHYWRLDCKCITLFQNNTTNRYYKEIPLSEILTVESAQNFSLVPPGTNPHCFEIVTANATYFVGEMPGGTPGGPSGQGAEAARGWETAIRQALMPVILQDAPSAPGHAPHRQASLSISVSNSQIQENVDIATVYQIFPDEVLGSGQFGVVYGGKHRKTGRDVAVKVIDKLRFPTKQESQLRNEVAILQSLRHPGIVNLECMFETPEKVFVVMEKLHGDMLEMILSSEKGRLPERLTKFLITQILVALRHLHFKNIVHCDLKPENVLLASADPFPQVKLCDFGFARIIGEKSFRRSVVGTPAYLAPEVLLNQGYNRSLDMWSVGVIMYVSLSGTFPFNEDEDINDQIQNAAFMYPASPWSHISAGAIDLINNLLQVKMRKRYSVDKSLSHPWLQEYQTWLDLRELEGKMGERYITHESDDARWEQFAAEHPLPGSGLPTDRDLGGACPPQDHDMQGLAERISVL
Conditions: at 0.1 µM.

The target of assay [11] is T3, Serine/threonine-protein kinase D2 (Homo sapiens). To be noted: at 1 µM.
Assay [12] deals with T4, Serine/threonine-protein kinase D3 (Homo sapiens) (UniProt O94806).
T4 sequence (whole entry): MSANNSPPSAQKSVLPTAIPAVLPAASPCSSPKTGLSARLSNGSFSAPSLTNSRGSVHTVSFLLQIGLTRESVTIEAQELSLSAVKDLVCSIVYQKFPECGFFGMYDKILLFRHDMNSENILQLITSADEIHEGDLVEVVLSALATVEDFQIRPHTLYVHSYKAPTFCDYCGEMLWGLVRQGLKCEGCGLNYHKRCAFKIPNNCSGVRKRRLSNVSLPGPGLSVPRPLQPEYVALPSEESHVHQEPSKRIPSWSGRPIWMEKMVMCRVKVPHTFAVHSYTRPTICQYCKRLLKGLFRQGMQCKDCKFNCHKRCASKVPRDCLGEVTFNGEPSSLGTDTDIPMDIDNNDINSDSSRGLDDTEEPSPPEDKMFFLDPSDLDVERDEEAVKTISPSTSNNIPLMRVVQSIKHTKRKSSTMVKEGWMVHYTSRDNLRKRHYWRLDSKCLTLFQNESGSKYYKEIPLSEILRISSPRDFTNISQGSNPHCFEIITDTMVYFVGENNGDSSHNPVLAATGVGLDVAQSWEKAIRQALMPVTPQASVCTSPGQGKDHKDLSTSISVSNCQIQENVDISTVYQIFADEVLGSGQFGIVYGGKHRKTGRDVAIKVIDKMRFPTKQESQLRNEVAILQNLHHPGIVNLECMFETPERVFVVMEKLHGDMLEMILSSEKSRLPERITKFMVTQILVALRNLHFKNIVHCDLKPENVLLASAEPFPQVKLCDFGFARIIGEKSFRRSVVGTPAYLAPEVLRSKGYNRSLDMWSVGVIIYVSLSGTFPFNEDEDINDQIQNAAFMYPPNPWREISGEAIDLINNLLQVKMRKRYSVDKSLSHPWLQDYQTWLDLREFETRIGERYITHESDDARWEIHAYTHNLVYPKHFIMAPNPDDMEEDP
To be noted: at 0.1 µM.

For assay [13], the target named is T4, Serine/threonine-protein kinase D3 (Homo sapiens). To be noted: at 1 µM.
Assay [14] addresses T5, cGMP-dependent protein kinase 1 (Homo sapiens) (UniProt Q13976).
T5 sequence (whole entry): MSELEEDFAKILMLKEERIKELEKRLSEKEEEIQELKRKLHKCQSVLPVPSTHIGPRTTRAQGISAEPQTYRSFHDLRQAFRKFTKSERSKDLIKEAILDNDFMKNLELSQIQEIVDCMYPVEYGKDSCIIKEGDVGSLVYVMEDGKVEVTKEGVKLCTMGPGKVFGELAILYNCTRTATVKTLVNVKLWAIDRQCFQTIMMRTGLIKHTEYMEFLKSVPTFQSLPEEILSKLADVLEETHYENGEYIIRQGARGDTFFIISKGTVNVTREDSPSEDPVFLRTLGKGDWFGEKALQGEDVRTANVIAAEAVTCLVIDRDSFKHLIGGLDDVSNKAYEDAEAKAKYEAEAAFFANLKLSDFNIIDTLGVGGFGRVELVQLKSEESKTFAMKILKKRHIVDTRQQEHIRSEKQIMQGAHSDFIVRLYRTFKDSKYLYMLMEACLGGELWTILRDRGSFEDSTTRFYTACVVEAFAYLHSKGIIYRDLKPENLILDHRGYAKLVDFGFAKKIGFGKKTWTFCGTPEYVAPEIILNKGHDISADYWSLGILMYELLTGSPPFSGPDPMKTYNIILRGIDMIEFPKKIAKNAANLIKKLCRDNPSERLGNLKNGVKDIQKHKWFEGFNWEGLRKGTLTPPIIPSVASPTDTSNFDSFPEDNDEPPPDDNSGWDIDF
Conditions: at 0.1 µM.

For assay [15], the target named is T5, cGMP-dependent protein kinase 1 (Homo sapiens). Conditions: at 1 µM.
The target of assay [16] is T6, cGMP-dependent protein kinase 2 (Homo sapiens) (UniProt Q13237).
T6 sequence (whole entry): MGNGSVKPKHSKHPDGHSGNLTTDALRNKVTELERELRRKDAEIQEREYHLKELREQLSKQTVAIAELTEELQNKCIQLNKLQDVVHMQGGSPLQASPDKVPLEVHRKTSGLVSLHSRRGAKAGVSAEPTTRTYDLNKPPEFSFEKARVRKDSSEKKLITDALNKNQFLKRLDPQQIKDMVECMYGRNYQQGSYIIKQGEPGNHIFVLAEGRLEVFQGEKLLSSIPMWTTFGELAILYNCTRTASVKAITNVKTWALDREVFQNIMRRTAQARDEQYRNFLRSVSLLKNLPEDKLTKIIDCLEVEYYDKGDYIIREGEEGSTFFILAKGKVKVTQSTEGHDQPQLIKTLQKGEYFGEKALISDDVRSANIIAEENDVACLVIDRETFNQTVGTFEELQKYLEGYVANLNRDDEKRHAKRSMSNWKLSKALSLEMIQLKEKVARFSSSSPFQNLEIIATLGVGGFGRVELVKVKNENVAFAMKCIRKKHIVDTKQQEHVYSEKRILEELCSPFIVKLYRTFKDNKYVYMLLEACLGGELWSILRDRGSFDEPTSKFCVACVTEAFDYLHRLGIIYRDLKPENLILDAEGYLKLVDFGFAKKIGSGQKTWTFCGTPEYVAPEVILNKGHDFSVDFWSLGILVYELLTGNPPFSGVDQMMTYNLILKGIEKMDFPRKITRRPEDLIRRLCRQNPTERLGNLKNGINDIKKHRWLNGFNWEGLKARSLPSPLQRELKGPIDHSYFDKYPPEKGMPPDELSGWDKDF
To be noted: at 0.1 µM.

Assay [17] concerns the target T6, cGMP-dependent protein kinase 2 (Homo sapiens). Conditions: at 1 µM.
Assay [18] concerns the target T7, cAMP-dependent protein kinase catalytic subunit PRKX (Homo sapiens) (UniProt P51817).
T7 sequence (whole entry): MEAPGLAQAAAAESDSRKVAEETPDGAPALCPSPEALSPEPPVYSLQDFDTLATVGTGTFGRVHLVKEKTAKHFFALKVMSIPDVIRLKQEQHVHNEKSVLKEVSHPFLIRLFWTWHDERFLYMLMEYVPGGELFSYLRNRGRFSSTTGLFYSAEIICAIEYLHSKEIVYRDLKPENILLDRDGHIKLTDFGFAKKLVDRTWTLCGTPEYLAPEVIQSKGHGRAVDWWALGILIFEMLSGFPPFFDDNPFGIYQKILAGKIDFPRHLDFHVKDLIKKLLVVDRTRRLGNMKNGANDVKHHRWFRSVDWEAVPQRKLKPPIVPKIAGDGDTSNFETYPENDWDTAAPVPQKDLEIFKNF
To be noted: at 0.1 µM.

Assay [19] has as its target T7, cAMP-dependent protein kinase catalytic subunit PRKX (Homo sapiens). Conditions: at 1 µM.
Assay [20] concerns the target Rho-associated protein kinase 1 (Homo sapiens) (UniProt Q13464). Conditions: at 0.1 µM.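 Further: values are mean percent inhibition of ROCK1.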

Sequence of Protein kinase C theta type (Homo sapiens) (Q04759 whole entry, looked up): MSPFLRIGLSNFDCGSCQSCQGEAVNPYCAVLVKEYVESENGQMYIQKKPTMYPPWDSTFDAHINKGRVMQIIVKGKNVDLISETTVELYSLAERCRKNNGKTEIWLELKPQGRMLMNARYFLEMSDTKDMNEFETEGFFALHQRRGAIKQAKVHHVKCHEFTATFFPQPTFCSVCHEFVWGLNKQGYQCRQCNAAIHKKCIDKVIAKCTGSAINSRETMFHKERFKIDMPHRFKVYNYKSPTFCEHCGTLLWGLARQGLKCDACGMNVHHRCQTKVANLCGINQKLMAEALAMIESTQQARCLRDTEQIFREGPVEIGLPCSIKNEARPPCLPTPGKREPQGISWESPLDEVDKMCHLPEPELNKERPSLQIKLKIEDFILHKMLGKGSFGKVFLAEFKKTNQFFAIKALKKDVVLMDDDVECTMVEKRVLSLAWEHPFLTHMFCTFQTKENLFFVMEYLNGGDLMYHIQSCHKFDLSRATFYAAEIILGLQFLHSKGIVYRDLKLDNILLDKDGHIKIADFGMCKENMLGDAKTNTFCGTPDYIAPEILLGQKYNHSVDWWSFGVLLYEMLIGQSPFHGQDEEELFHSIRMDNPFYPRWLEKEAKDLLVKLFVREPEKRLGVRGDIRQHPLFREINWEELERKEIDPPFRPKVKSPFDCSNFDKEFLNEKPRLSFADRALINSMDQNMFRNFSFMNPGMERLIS
Sequence of Protein kinase C beta type (Homo sapiens) (P05771 2-671 limits assumed): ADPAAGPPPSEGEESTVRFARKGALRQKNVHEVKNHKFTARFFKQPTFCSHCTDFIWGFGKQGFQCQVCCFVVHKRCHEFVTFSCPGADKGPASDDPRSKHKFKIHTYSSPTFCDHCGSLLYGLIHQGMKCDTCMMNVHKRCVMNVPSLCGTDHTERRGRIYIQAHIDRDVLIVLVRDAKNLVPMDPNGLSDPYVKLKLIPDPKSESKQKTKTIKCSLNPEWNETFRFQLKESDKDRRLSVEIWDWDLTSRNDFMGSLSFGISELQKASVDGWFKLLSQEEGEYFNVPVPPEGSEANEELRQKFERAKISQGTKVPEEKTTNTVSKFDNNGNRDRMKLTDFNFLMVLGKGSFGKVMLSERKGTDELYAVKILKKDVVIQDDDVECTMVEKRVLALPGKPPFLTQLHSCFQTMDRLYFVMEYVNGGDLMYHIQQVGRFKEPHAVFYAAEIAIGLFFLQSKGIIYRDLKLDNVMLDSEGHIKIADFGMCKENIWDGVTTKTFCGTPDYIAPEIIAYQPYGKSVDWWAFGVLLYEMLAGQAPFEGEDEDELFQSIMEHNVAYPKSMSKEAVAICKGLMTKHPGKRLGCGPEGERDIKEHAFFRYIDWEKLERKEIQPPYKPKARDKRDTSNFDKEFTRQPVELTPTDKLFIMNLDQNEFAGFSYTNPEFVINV
Sequence of Rho-associated protein kinase 1 (Homo sapiens) (Q13464 2-1354 limits assumed): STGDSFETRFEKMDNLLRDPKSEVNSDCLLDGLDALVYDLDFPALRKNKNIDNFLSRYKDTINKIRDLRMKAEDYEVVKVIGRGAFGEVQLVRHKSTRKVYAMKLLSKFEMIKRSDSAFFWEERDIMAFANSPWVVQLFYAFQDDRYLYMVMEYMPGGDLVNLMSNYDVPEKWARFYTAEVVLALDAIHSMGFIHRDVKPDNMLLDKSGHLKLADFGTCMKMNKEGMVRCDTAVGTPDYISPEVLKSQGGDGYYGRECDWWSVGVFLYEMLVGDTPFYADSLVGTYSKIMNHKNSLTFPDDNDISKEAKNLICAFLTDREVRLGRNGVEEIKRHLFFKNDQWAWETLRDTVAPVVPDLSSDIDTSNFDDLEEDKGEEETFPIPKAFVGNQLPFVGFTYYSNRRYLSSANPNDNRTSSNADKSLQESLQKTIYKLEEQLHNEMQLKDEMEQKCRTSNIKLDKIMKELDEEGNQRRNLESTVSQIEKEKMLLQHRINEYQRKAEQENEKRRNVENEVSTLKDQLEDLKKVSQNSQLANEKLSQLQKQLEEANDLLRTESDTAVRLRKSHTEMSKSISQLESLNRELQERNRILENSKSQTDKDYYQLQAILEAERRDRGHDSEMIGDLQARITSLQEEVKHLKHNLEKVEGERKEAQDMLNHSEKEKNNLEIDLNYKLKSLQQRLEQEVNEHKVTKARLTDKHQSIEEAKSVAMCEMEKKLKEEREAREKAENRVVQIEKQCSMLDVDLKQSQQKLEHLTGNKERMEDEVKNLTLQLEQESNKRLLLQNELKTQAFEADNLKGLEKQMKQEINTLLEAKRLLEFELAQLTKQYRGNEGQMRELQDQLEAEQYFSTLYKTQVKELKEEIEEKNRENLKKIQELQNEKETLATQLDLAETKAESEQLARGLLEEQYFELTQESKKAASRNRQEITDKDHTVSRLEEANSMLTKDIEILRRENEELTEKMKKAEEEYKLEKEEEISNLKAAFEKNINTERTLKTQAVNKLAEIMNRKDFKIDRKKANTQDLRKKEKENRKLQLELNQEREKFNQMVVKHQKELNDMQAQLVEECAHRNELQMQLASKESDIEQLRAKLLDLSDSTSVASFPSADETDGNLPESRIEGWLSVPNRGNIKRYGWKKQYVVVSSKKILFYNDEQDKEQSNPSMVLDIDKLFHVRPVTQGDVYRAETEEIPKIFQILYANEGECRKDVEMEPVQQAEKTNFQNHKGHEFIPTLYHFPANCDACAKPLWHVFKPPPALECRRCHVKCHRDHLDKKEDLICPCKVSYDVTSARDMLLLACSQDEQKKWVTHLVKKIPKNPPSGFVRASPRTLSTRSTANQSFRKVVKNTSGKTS

As for `COC(=O)c1sc(-n2cnc3cc(OC)c(OC)cc32)cc1OCc1ccccc1C(F)(F)F`, the inhibition was found to be 2.66% in assay [1]; 0.97% in [2]; 2.66% in assay [3]; 1.11% in assay [4]; 0.41% in assay [5]; 0.96% in assay [6]. Further, the inhibition came to 1.08% in assay [7]; 3.64% in [8]; 5.12% in assay [9]; 4.89% in [10]; 5.96% in assay [11]; 4.17% in assay [12]. Also, the inhibition is 5.73% in [13]; 2.01% in assay [14]; 4.24% in [15]; 1.58% in assay [16]; 3.35% in assay [17]; -0.14% in assay [18]. Besides, the inhibition was found to be 0.19% in [19] and 0.1% in [20].
For the compound `Cc1cccc2c1NC(=O)/C2=N\Nc1ccc(S(N)(=O)=O)cc1`, the inhibition in [1] is -2.77%; in assay [2], 1.18%; in assay [3], 2.53%; in assay [4], 0.85%; in [5], 0.4%; in assay [6] it was 2.86%. In addition, the inhibition in assay [7] was determined as 0.46%; in [8] it was 2.89%; in [9], 4.31%; in assay [10] it was 2.72%; in assay [11], 3.1%; in [12], 3.5%. Further, the inhibition was found to be 3.85% in [13]; 0.72% in [14]; 2.94% in [15]; 3.15% in assay [16]; 3.38% in [17]; 1.15% in assay [18]. Moreover, the values for the inhibition in [19] and in [20] were 2.2% and 1.31%, respectively.
